This is a sample that favours compounds with a hit; in the whole collection about 2.3% have one here.
MBD2 DNA inh: MBD2-methylated oligo binding inhibition. Q9UBB5. TR-FRET, MBD2 binding to methylated oligonucleotide. inhibition, % at 4.4 µM. 370,000 tested, 0.31% active. AID 686964; in the data active means inhibition above about 13%
Target sequence (Q9UBB5 whole entry, looked up): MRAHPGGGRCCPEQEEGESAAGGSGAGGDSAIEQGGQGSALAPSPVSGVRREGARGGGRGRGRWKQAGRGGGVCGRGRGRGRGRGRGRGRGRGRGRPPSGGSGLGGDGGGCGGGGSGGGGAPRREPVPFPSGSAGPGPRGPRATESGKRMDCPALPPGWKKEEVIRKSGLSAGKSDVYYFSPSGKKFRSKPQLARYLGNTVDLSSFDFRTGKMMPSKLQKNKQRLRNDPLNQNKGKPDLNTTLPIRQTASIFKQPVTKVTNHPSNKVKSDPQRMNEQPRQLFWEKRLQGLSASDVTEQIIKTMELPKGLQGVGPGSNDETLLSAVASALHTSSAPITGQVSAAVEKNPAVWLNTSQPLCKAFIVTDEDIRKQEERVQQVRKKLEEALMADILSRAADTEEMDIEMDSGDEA
PLCg1 inh: blocks human PLC-gamma1 enzyme activity; P19174; purified PLC-gamma1, fluorogenic substrate, fluorescence; inhibition, % at 12.2 µM; 370,000 tested, 0.84% active; AID 720700; in the data active means inhibition above about 9.5%
PLC-beta3 inh: inhibitors of human phospholipase C beta3 | Q01970 | Purified PLC-beta3, fluorogenic substrate, fluorescence | inhibition, % at 12.2 µM | 370,000 tested, 0.18% active | AID 720704;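 further: 0% = median of compound wells on plate and 100% = full blocker control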
LEDGF integ inh: blocks HIV-1 LEDGF/p75-dependent DNA integration; 370,000 tested, 0.64% active; TR-FRET IN-LEDGF/p75 DNA integration, Eu/Cy5; inhibition, % at 3.7 µM; AID 743269;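 active means inhibition above the screen-wide mean plus 3 SD, cut at about 13% in these data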;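 further: signal is the Cy5 over europium emission ratio at 671 and 618 nm; 0% = plate median of compound wells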
UHRF1 binding: blocks human UHRF1 binding to methylated DNA. inhibition, % at 4.4 µM. AID 687016. UHRF1 binding to methylated oligo, TR-FRET. 370,000 tested, 0.75% active; in the data active means inhibition above about 21%;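 further: UHRF1 SRA domain binding a hemimethylated CpG hairpin DNA probe; 0% = median of test compound wells and 100% = reference inhibitor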
PLCg1 ctr: counter-screen for PLC-beta3 inhibitors: inhibitors of human PLC-gamma1; AID 743258; purified PLC-gamma1, fluorogenic substrate, fluorescence; inhibition, % at 12.3 µM; shares compounds with PLCg1 inh; 3,300 tested, 3.1% active; in the data active means inhibition above about 9.5%
PLCb3 confirm: confirmation of human PLC-beta3 inhibitors; shares compounds with PLCg1 inh; inhibition, % at 12.3 µM; 3,300 tested, 1% active; purified PLC-beta3, fluorogenic substrate fluorescence
Starred values were filed as active, the others as inactive. Unless noted, no stated cut-off is given here; in the data, active means inhibition above about 11%; inactive means the rest.

What do the screens show for `CCOC(=O)N1C(=O)C[C@](Sc2ccc(OC)cc2)(C(=O)N(C)C)[C@H]1c1ccc(OC)cc1`?
MBD2 DNA inh: 3; PLCg1 inh: -1; PLC-beta3 inh: 1; LEDGF integ inh: -2; UHRF1 binding: 1

Results for CCCN1CCC(NC(=O)Nc2ccc(OC)c(OC)c2)CC1 ?
MBD2 DNA inh: 3; PLCg1 inh: 10*; PLC-beta3 inh: 6; LEDGF integ inh: 0; UHRF1 binding: 5; PLCg1 ctr: -4; PLCb3 confirm: -4

What do the screens show for `O=C(CC1S/C(=N\S(=O)(=O)c2ccccc2)N(c2ccccc2)C1=O)Nc1ccc(F)cc1` (centres undefined)?
MBD2 DNA inh: 7; PLCg1 inh: 1; PLC-beta3 inh: 1; LEDGF integ inh: -1; UHRF1 binding: -1

How did C[C@@H](N)P(=O)(O)C[C@H](Cc1ccccc1)C(=O)O do in these assays?
MBD2 DNA inh: -1; PLCg1 inh: 3; PLC-beta3 inh: -2; LEDGF integ inh: 3; UHRF1 binding: -1

How did CC(C)[C@H](NC(=O)c1ccccc1)C(=O)OCc1nnc(-c2ccccc2)o1 do in these assays?
MBD2 DNA inh: 6; PLCg1 inh: 12*; PLC-beta3 inh: -5; LEDGF integ inh: 4; UHRF1 binding: 4; PLCg1 ctr: -3; PLCb3 confirm: -1

What do the screens show for `COC(=O)[C@H](CC(C)C)N(CCCc1cn(CC2CCCCC2)nn1)S(=O)(=O)c1ccccc1Br`?
MBD2 DNA inh: 3; PLCg1 inh: 1; PLC-beta3 inh: 0; LEDGF integ inh: -5; UHRF1 binding: -1

How did Cc1ccc(OS(=O)(=O)c2cn(C)c(=O)n(C)c2=O)cc1C do in these assays?
MBD2 DNA inh: 1; PLCg1 inh: -1; PLC-beta3 inh: -5; LEDGF integ inh: 0; UHRF1 binding: -2

Results for CCOC(=O)Cc1csc(NC(=O)COc2ccccc2)n1 ?
MBD2 DNA inh: 2; PLCg1 inh: 11*; PLC-beta3 inh: 6; LEDGF integ inh: 3; UHRF1 binding: 3; PLCg1 ctr: -4; PLCb3 confirm: 0

How did O=C(O)Cn1ccnc1[N+](=O)[O-] do in these assays?
MBD2 DNA inh: -3; PLCg1 inh: 10*; PLC-beta3 inh: 6; LEDGF integ inh: 6; UHRF1 binding: 4; PLCg1 ctr: 5; PLCb3 confirm: 0

How did S=c1[nH]nc(-c2cc(-c3ccccc3)n[nH]2)n1/N=C/c1cccc2ccccc12 do in these assays?
MBD2 DNA inh: -4; PLCg1 inh: -1; PLC-beta3 inh: 0; LEDGF integ inh: -1; UHRF1 binding: -2

Results for NC1(CO)COC(c2ccccc2)OC1 (centres undefined) ?
MBD2 DNA inh: -1; PLCg1 inh: 6; PLC-beta3 inh: 12*; LEDGF integ inh: 0; UHRF1 binding: -2; PLCg1 ctr: -8; PLCb3 confirm: -3

What do the screens show for `COC(=O)C1CN(Cc2ccc(OC)cc2)CCS(=O)(=O)N1Cc1cn(Cc2ccc(OC)cc2)nn1` (centres undefined)?
MBD2 DNA inh: -1; PLCg1 inh: 3; PLC-beta3 inh: 6; LEDGF integ inh: 0; UHRF1 binding: -4

Results for CC1CC2(CC(C)(C(=O)CSc3nc4ccccc4s3)OC2=O)C(=O)O1 (centres undefined) ?
MBD2 DNA inh: -2; PLCg1 inh: -1; PLC-beta3 inh: 2; LEDGF integ inh: 3; UHRF1 binding: -1

What do the screens show for `O=C1NC(Cc2ccccc2)c2nc3cc(F)ccc3c(=O)n2-c2ccccc21` (centres undefined)?
MBD2 DNA inh: -4; PLCg1 inh: 11*; PLC-beta3 inh: -1; LEDGF integ inh: -1; UHRF1 binding: 6; PLCg1 ctr: -5; PLCb3 confirm: -5

How did COc1ccc(CCN2CC(C(=O)N(C)CC(=O)Nc3ccc(F)c(F)c3F)CC2=O)cc1OC (centres undefined) do in these assays?
MBD2 DNA inh: 2; PLCg1 inh: 11*; PLC-beta3 inh: -1; LEDGF integ inh: -8; UHRF1 binding: 7; PLCg1 ctr: -4; PLCb3 confirm: -1

What do the screens show for `C=CCN1C(=O)[C@H](CC(=O)NCc2ccc(OC)c(OC)c2)[C@@]2(C(=O)OCC)CCCC=C12`?
MBD2 DNA inh: 0; PLCg1 inh: 0; PLC-beta3 inh: 0; LEDGF integ inh: -2; UHRF1 binding: -2

Results for N/C(=N\O)c1ccc(N2CCN(c3ncccc3C(F)(F)F)CC2)nc1 ?
MBD2 DNA inh: 5; PLCg1 inh: 5; PLC-beta3 inh: -5; LEDGF integ inh: -1; UHRF1 binding: 7

Results for O=C(O)c1cccc(S(=O)(=O)NCC(=O)N2CCN(c3ccccn3)CC2)c1 ?
MBD2 DNA inh: 1; PLCg1 inh: 1; PLC-beta3 inh: 3; LEDGF integ inh: 3; UHRF1 binding: 2

Results for Cc1ccc(Cc2c(C3CCCCC3)nc3c4ccccc4ccn23)cc1 ?
MBD2 DNA inh: -1; PLCg1 inh: -11; PLC-beta3 inh: -25; LEDGF integ inh: 5; UHRF1 binding: 13

What do the screens show for `CC(C)NC(=O)C1(C)CCN1C/C=C/c1ccccc1` (centres undefined)?
MBD2 DNA inh: -6; PLCg1 inh: 12*; PLC-beta3 inh: 7; LEDGF integ inh: 2; UHRF1 binding: 4; PLCg1 ctr: -8; PLCb3 confirm: -6

What do the screens show for `COCCCN1C(=O)[C@H](CC(=O)NCc2ccccc2)[C@]2(C(=O)OC)CCCCC=C12`?
MBD2 DNA inh: -2; PLCg1 inh: 7; PLC-beta3 inh: 0; LEDGF integ inh: 8; UHRF1 binding: 3

How did Cc1cc(C)c(NC(=S)NCCO)c(C)c1 do in these assays?
MBD2 DNA inh: 4; PLCg1 inh: 4; PLC-beta3 inh: 0; LEDGF integ inh: 0; UHRF1 binding: 1

Results for O=C(COC(=O)CCc1nc2ccccc2s1)Nc1ccc(S(=O)(=O)N2CCOCC2)cc1 ?
MBD2 DNA inh: -7; PLCg1 inh: 1; PLC-beta3 inh: 2; LEDGF integ inh: 0; UHRF1 binding: -1

How did CC(=O)Nc1ccc(Sc2ccc([N+](=O)[O-])o2)cc1 do in these assays?
MBD2 DNA inh: 0; PLCg1 inh: 10*; PLC-beta3 inh: 4; LEDGF integ inh: 6; UHRF1 binding: -1; PLCg1 ctr: 5; PLCb3 confirm: -6

How did NC(=O)c1ccc(NS(=O)(=O)c2ccc(Br)s2)cc1 do in these assays?
MBD2 DNA inh: 2; PLCg1 inh: 9.7*; PLC-beta3 inh: -2; LEDGF integ inh: 0; UHRF1 binding: 0; PLCg1 ctr: -4; PLCb3 confirm: -3
